# Source: PubChem BioAssay (NCATS)
# Several values for one entry are separate records, joined by “and”; a condition that tells them apart may be missing. Equal values may be shown once. Records with an inconclusive call do not appear. Where a call stands in place of a potency, no number is given. Values without a mark were called inactive. Activity calls are given as the source filed them. Unless noted, calls come from the whole dose curve; as a rule, active = well fitted curve in the direction sought with a large enough effect; inconclusive = small, poorly fitted or top-dose-only effect, or another doubt; inactive = no such curve, though single readings can be large; an effect the other way counts as inactive or inconclusive. Numbered stars: 1 amine (or outer) side, 2 acyl side, 3 side chain; on linkers, the order of the positions; unused ones are H or OH. Bridge positions count the residues as written; N and C are the ends. Square brackets hold non-standard residues; d marks the D form. Peptide text beside a SMILES is read from it. I, II: the chains in the order shown. Actinocin(9to1) = Cc1c2oc3c(C)ccc(C(=O)[*:1])c3nc-2c(C(=O)[*:2])c(N)c1=O; NMeV = CN[C@H](C(=O)O)C(C)C; Sar = CNCC(=O)O
# Key:
# [1] = target: Calcium and integrin-binding protein 1 (Homo sapiens) (UniProt Q99828); experiment: Confirmatory qHTS for Identification of Calcium Integrin Binding Protein 1 (CIB1) Competitor (AID 1508617); note: nearly all actives have a fitted effect of over 65% in size
# Procedure, shortened: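 Fluorescence polarization competition: CIB1-GST (1 uM final) in 5 mM HEPES pH 7.4, 125 mM NaCl, 5 mM CaCl2, 0.01% Tween20 preincubated 15 min RT with compound (up to 114 uM), then FITC-alphaIIb peptide (100 nM) added, 15 min RT.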
# [2] = target: Cytochrome P450 3A4 (Homo sapiens) (UniProt P08684); experiment: Cytochrome P450 family 3 subfamily A member 4 (CYP3A4) small molecule antagonists: luciferase qHTS assay (AID 1645841; active = well fitted curve in the direction sought with a large enough effect in the repeat runs; an effect the other way counts as inactive or inconclusive; note: nearly all actives have a fitted effect of over 45% in size)
# Procedure, shortened: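 P450-Glo CYP3A4 enzyme with proluciferin substrate was preincubated with DMSO-dissolved compounds for 10 min at room temperature. NADPH regeneration solution started a 1 h reaction. Detection reagent stopped it, and luminescence was read after 20 min.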
# [3] = Cell Viability qHTS for small molecule stabilizers of the endoplasmic reticulum resident proteome (AID 1508629); conditions: cell viability counter-screen, 100 nM thapsigargin for final 4 h;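 note: human SH-SY5Y neuroblastoma cells carrying the GLuc-SERCaMP reporter; compound exposure about 46 h in total before the viability read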
# [4] = Confirmatory qHTS to identify inhibitors of SARS-CoV-2 cell entry (AID 1645844; calls by dose curve; note: potency is the fitted concentration of half-maximal effect; nearly all actives have a fitted effect of over 45% in size)
# Procedure, shortened: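 HEK293-ACE2 cells (Expi293F stably expressing human ACE2) were pretreated with compounds for 1 hr at 37C, then infected with MLV-based particles carrying Wuhan-Hu-1 spike (C-terminal 19-aa truncation). Luciferase luminescence read after 48 hr; normalized to spike PP (100%) and bald PP (0%).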
# [5] = Primary qHTS for inhibitors of La Crosse Virus (LACV) - induced cell death in SH-SY5Y cells (AID 1508616);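 note: top concentration of the series differs between compounds; higher means more rescue of cells from virus-induced death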
# Procedure, shortened: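 SH-SY5Y cells (6000/well) plated 24 h, then given compounds by pin transfer and LACV at 0.01 MOI for 6 days at 37C. Viability measured by ATPLite luminescence, normalized to infected DMSO and uninfected DMSO.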
# [6] = target: Calcium and integrin-binding protein 1 (Homo sapiens) (UniProt Q99828); experiment: Primary qHTS for Identification of Calcium Integrin Binding Protein 1 (CIB1) Competitor (AID 1508620);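 note: GST tagged CIB1 binding a fluorescein labelled alphaIIb integrin peptide tracer; top concentration of the series differs between compounds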
# Procedure, shortened: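 Fluorescence polarization competition: CIB1-GST (1 uM final) preincubated with compound 15 min at room temperature, then FITC-labeled alphaIIb peptide (100 nM final) added for another 15 min. Polarization read at Ex 480/Em 540.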
# [7] = Primary qHTS for small molecule stabilizers of the endoplasmic reticulum resident proteome: Secreted ER Calcium Modulated Protein (SERCaMP) assay (AID 1508630)
# Procedure, shortened: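 GLuc-SERCaMP-expressing SH-SY5Y cells, pretreated 16 h with compound, are challenged with thapsigargin to empty ER calcium stores; after 4 h, coelenterazine is added directly to the medium and luminescence is imaged.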
# [8] = A High-Content qHTS Against Drug Library for the Identification of Small Molecules that Inhibit DYT1 Early Onset Primary Dystonia-Associated Cell Pathology (AID 1645839; calls by dose curve; note: series mostly up to about 46 µM)
# Procedure, shortened: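 Readout: %pathology, the punctate EGFP-TorsinA distribution from imaging, as the primary channel and cell count as the toxicity counterscreen. HEK293 Flp-In cells expressing delE TorsinA were induced with tetracycline and treated with compound for 48 h.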
# [9] = target: Cytochrome P450 2C9 (Homo sapiens) (UniProt P11712); experiment: Cytochrome P450 family 2 subfamily C member 9 (CYP2C9) small molecule antagonists: luciferase biochemical (cell-free) qHTS assay (AID 1645842; active = well fitted curve in the direction sought with a large enough effect in the repeat runs; an effect the other way counts as inactive or inconclusive; note: nearly all actives have a fitted effect of over 55% in size; note: potency is the fitted concentration of half-maximal effect)
# Procedure, shortened: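 Luminescence, after 20 min with luciferin detection reagent, reflected CYP2C9 turnover during a 1 h NADPH-driven reaction at 37C. Enzyme-substrate mix contained 0.4% bovine serum albumin and was preincubated with compound 10 min at room temperature.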
# [10] = Cytotoxicity counterscreen for inhibitors of SARS-CoV-2 cell entry (AID 1645845; calls by dose curve; note: nearly all actives have a fitted effect of over 50% in size; note: potency is the fitted concentration of half-maximal effect)
# Procedure, shortened: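 Expi293F/hACE2 cells seeded overnight; cpd pin-transferred in DMSO, 1 h preincubation, + media, 48 h 37 C 5% CO2; ATPLite 1step luminescence; normalized to cells and no cells.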
# [11] = target: Calcium and integrin-binding protein 1 (Homo sapiens) (UniProt Q99828); experiment: Validation qHTS for Identification of Calcium Integrin Binding protein 1 (CIB1) Competitor (AID 1508618)
# Procedure, shortened: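 CIB1-GST (1 uM final) in 5 mM HEPES pH 7.4, 125 mM NaCl, 5 mM CaCl2, 0.01% Tween20 was preincubated 15 min at room temperature with compound (up to 114 uM), then FITC-alphaIIb peptide (100 nM) added for 15 min; fluorescence polarization read.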
# [12] = target: Cytochrome P450 2D6 (Homo sapiens) (UniProt P10635); experiment: Cytochrome P450 family 2 subfamily D member 6 (CYP2D6) small molecule antagonists: luciferase biochemical (cell-free) qHTS assay (AID 1645840; active = well fitted curve in the direction sought with a large enough effect in the repeat runs; an effect the other way counts as inactive or inconclusive; note: potency is the fitted concentration of half-maximal effect; nearly all actives have a fitted effect of over 55% in size)
# Procedure, shortened: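 P450-Glo luminescent screen: recombinant CYP2D6 enzyme–proluciferin substrate mix preincubated with compound 10 min at room temperature, then NADPH regeneration added for 1 h at room temperature. Detection reagent added for 20 min; luciferin light read as relative luminescence units.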
# Sequence of Cytochrome P450 2D6 (Homo sapiens) (P10635 whole entry, looked up): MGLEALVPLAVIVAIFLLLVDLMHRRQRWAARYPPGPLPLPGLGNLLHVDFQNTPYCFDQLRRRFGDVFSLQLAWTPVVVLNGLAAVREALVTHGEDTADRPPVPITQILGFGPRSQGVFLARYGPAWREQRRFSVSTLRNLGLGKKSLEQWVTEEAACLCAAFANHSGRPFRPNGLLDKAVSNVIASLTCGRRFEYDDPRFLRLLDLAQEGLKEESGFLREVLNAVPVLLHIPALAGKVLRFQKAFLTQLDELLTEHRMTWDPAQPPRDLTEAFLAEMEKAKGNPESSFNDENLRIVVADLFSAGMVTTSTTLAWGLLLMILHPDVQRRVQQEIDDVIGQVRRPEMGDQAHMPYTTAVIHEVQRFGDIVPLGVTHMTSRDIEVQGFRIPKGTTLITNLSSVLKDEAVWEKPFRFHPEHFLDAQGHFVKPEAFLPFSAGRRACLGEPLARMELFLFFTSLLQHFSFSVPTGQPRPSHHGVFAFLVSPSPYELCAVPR
# Sequence of Calcium and integrin-binding protein 1 (Homo sapiens) (Q99828 whole entry, looked up): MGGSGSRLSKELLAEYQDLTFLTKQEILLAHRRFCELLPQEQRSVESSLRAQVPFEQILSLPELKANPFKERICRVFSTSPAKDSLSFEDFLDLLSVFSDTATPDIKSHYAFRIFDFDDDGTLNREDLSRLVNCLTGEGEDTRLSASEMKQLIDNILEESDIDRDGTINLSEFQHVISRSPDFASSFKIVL
# Sequence of Cytochrome P450 2C9 (Homo sapiens) (P11712 whole entry, looked up): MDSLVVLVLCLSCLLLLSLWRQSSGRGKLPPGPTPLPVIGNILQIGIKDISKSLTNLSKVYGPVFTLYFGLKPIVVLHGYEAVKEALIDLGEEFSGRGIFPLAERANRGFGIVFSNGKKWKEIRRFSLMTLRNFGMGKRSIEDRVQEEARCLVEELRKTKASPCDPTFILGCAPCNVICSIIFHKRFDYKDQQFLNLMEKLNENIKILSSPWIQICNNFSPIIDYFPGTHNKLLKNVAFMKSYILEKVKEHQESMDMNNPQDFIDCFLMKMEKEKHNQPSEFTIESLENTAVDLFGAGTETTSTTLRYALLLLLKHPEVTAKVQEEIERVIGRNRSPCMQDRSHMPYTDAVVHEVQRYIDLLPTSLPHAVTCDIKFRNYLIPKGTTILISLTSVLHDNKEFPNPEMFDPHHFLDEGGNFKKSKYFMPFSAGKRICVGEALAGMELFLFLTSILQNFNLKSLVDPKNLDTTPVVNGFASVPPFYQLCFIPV
# Sequence of Cytochrome P450 3A4 (Homo sapiens) (P08684 whole entry, looked up): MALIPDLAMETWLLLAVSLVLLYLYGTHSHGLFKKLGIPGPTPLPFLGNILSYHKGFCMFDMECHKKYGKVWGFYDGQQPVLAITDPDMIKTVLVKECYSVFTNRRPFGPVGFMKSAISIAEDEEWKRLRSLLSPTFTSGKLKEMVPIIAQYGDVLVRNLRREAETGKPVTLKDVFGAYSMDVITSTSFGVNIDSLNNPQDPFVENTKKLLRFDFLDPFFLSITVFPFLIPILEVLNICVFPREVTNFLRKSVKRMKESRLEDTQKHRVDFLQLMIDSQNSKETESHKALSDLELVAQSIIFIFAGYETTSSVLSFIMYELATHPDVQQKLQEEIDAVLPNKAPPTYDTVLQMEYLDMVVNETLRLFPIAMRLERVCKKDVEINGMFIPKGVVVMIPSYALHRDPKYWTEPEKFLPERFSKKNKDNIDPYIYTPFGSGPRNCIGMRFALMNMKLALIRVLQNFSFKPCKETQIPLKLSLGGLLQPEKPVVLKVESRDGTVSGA
structure (smiles),measurement,setting,value
CN1C[C@H](CNC(=O)OCc2ccccc2)C[C@@H]2c3cccc4c3c(cn4C)C[C@H]21,outcome,[1],inactive
same,outcome,[2],inactive
CC(C)CC(N(C)C)C1(c2ccc(Cl)cc2)CCC1 (stereo not drawn),max response,[3],6.57%
CCN(CC)CCOC(=O)C(O)(c1ccccc1)c1ccccc1,max response,[3],31.2%
COc1ccccc1N1CCNCC1,outcome,[2],inactive
"Cc1c2oc3c(C)ccc(C(=O)N[C@@H]4C(=O)N[C@H](C(C)C)C(=O)N5CCC[C@H]5C(=O)N(C)CC(=O)N(C)[C@@H](C(C)C)C(=O)O[C@@H]4C)c3nc-2c(C(=O)N[C@@H]2C(=O)N[C@H](C(C)C)C(=O)N3CCC[C@H]3C(=O)N(C)CC(=O)N(C)[C@@H](C(C)C)C(=O)O[C@@H]2C)c(N)c1=O (I: T[dV]P[Sar][NMeV] / II: T[dV]P[Sar][NMeV]; ester I:1-I:C, II:1-II:C; linker I:N-II:N via Actinocin(9to1))",Potency,[4],0.0764 µM (active)
CN1C(=S)CN=C(c2ccccc2)c2cc(Cl)ccc21,Potency,[5],inactive
same,Potency,[6],inactive
same,outcome,[7],inactive
same,Potency,[8],inactive
same,Potency,[9],12.3 µM (active)
Cc1cc(SCc2sc(-c3ccc(C(F)(F)F)c(F)c3)nc2C)ccc1OCC(=O)O,Potency,[6],inactive
same,outcome,[7],inactive
same,Potency,[10],inactive
COc1cccc2c1C(=O)c1c(O)c3c(c(O)c1C2=O)C[C@@](O)(C(=O)CO)C[C@@H]3O[C@H]1C[C@H](N)[C@H](O)[C@H](C)O1,Potency,[4],0.192 µM (active)
same,Potency,[10],inactive
CCCN1CCC[C@@H]2Cc3nc(N)ncc3C[C@H]21,Potency,[11],inactive
same,Potency,[6],inactive
same,outcome,[7],inactive
same,Potency,[8],inactive
same,Potency,[12],9.77 µM (active)
same,Potency,[9],inactive
CCN(CC)CCN1C(=O)CN=C(c2ccccc2F)c2cc(Cl)ccc21,Potency,[5],inactive
same,Potency,[6],inactive
same,Potency,[8],inactive
same,Potency,[12],13.8 µM (active)
same,Potency,[9],inactive
COC1(CS(=O)c2ccccc2)CCN(CCc2c[nH]c3ccc(F)cc23)CC1 (stereo not drawn),Potency,[6],inactive
same,outcome,[7],inactive
same,Potency,[10],inactive
CC1=C2C[C@@H]3[C@@H](CC=C4C[C@@H](O)CC[C@@]43C)[C@@H]2CC[C@]12O[C@H]1C[C@H](C)CN[C@H]1[C@H]2C,Potency,[6],inactive
same,outcome,[7],inactive
COc1cc(NCc2ccc3nc(N)nc(N)c3c2C)cc(OC)c1OC,Potency,[10],11.2 µM (active) and 1.12 µM (active)
N[C@@H](Cc1ccc(Oc2cc(I)c(O)c(I)c2)c(I)c1)C(=O)O,Potency,[5],inactive
same,outcome,[7],inactive
same,Potency,[8],inactive
same,Potency,[12],19.5 µM (active)
same,Potency,[9],3.89 µM (active)
